Results published in PubChem BioAssay (NCATS).
Inconclusive results are not listed. The source made the active and inactive calls. Calls follow the shape of the dose curve; as a rule, active = well fitted curve in the direction sought with a large enough effect; inconclusive = small, poorly fitted or top-dose-only effect, or another doubt; inactive = no such curve, though single readings can be large; an effect the other way counts as inactive or inconclusive.

What was measured:
[1] = tested on: Zika virus NS2B-NS3 protease (linked construct); assay: Primary screen NINDS Rhodamine qHTS for Zika virus inhibitors (AID 1347160); also: % is scaled to controls: 0 for no effect and ±100 for the full control effect; nearly all actives have a fitted effect of over 55% in size
Procedure, shortened: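 Purified NS2B-NS3 protease with the NS2B hydrophilic domain joined by a flexible linker (25 nM) in 10 mM Tris-HCl pH 8.0, 0.01% Tween 20, preincubated 15 min at RT with compound; Rhodamine110 peptide substrate 1.5 µM; fluorescence change over 15 min; 4-parameter Hill fit.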

[2] = Primary qHTS for inhibitors of nuclear receptor binding SET domain protein 2 (NSD2) in an isogenic RCH-ACV NSD2 p.E1099K mutant (9B) (AID 1645876); also: nearly all actives have a fitted effect of over 70% in size; also: potency is read from the fitted curve at half-maximal effect
[3] = Primary qHTS for inhibitors of nuclear receptor binding SET domain protein 2 (NSD2) in an RCH-ACV wild type WT cells (2C) (AID 1645877); also: nearly all actives have a fitted effect of over 70% in size; also: potency is read from the fitted curve at half-maximal effect
[4] = target: Glutathione peroxidase 1 (Homo sapiens) (UniProt P07203); assay: Primary qHTS Assay for Inhibitors of Recombinant Selenoprotein Glutathione Peroxidase 1 (GPX1) (AID 1845191); also: % is scaled to controls: 0 for no effect and ±100 for the full control effect; nearly all actives have a fitted effect of over 65% in size
Glutathione peroxidase 1 (Homo sapiens), sequence (P07203 whole entry, looked up): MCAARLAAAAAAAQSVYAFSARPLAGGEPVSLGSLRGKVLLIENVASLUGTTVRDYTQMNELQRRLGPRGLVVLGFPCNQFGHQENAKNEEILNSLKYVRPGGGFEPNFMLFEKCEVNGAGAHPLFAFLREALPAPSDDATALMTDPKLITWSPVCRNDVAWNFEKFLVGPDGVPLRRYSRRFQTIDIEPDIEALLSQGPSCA
Procedure, shortened: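 Recombinant GPX1 (10 nM final) was preincubated with compound for 30 min at room temperature, then reacted with 1 mM GSH, 0.5 mM CHP, 0.5 mM NADPH and 100 nM glutathione reductase; NADPH fluorescence (340/450 nm) was read at 0 and 15 min.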

[5] = target: Phospholipid hydroperoxide glutathione peroxidase GPX4 (Homo sapiens) (UniProt P36969); assay: Primary qHTS Assay for Inhibitors of Recombinant Selenoprotein Glutathione Peroxidase 4 (GPX4) (AID 1845192); also: % is scaled to controls: 0 for no effect and ±100 for the full control effect; nearly all actives have a fitted effect of over 65% in size
Phospholipid hydroperoxide glutathione peroxidase GPX4 (Homo sapiens), sequence (P36969 whole entry, looked up): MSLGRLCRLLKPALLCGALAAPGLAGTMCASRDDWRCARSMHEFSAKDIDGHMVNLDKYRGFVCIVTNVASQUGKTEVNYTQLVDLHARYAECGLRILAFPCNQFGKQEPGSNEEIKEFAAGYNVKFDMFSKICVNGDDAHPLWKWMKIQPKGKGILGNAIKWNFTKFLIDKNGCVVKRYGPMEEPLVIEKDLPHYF
Procedure, shortened: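 GR-coupled readout: 100 nM GR, 1 mM GSH, 0.5 mM NADPH; NADPH fluorescence (ex 340/em 450 nm) read at t=0 and after 15 min RT. GPX4 200 nM, preincubated 30 min with compound; substrate 0.5 mM CHP.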

[6] = target: Luciferin 4-monooxygenase (Photinus pyralis) (UniProt P08659); assay: Primary firefly luciferase (FLuc) qHTS assay for identification of artifact compounds. (AID 1845220); conditions: outcome: dose series up to 54.1 µM unless noted; also: nearly all actives have a fitted effect of over 60% in size
Procedure, shortened: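 qHTS, 15 min compound preincubation with substrate (10 uM luciferin, 10 uM ATP) at RT, then 10 nM FLuc; 5 min; luminescence; % inhibition vs no-enzyme/DMSO controls, 4-parameter Hill fit.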

[7] = Primary fluorescence-based thiol-reactive (MSTI) qHTS assay for identification of artifact compounds. (AID 1845221);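 also: thiol-reactive compounds lower the probe fluorescence signal; nearly all actives have a fitted effect of over 65% in size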
Procedure, shortened: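 Reactivity toward the thiol probe MSTI (4 uM) is scored by fluorescence at Ex/Em 525/598 nm after 1 h at room temperature. Acetyl-MSTI and MSTI define the activity scale.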

[8] = tested on: Nanoluciferase (engineered Oplophorus gracilirostris luciferase); assay: Primary Nanoluciferase (NLuc) qHTS assay for identification of artifact compounds. (AID 1845222);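 also: 0% = DMSO and -100% = no enzyme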
Procedure, shortened: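 Luminescence read-out of secreted NLuc in S16 cell conditioned medium (1:55); compounds tested with 15 min RT preincubation, then Nano-Glo substrate 1:100, 5 min. % inhibition vs no-enzyme and DMSO controls, 4-parameter Hill fit.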

CRL-7250 = normal cell line; assay: Cytotoxic Profiling of Annotated Libraries Using Quantitative High-Throughput Screening (AID 1296008); conditions: Five cell lines viability, CellTiter-Glo ATP luminescence, 48-72 h; max response: active compounds read low; also: nearly all actives have a fitted effect of over 60% in size; also: potency is read from the fitted curve at half-maximal effect; as to max response: % is scaled to controls: 0 for no effect and ±100 for the full control effect
Procedure, shortened: (§1)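 Compounds were pin-transferred onto cells and incubated 48 or 72 hr at 37 degree Celsius, 95% humidity. CellTiter-Glo was added, plates sat 10 min at room temperature, then ATP-coupled luminescence was imaged as the viability read-out.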

HEK293 = assay: as above; conditions: Five cell lines viability, CellTiter-Glo ATP luminescence, 48-72 h; max response: active compounds read low
Procedure, shortened: as §1

HaCat = assay: as above; conditions: Five cell lines viability, CellTiter-Glo ATP luminescence, 48-72 h; max response: active compounds read low
Procedure, shortened: as §1

NIH3T3 = assay: as above; conditions: Five cell lines viability, CellTiter-Glo ATP luminescence, 48-72 h; max response: active compounds read low
Procedure, shortened: as §1

C33A = assay: Primary qHTS to identify gynecologic anti-cancer compounds using libraries of approved drugs and bioactive compounds (AID 1345084); conditions: Gynecologic cancer cell panel viability, ATPlite luminescence, 48 h; series mostly up to 57.5 µM; also: nearly all actives have a fitted effect of over 55% in size; also: potency is read from the fitted curve at half-maximal effect
Procedure, shortened: (§2)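 Measured: luminescence after ATPlite addition (15 min, RT). Exposure: 48 h, 37 C, 5% CO2.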

Es-2 = assay: as above; conditions: Gynecologic cancer cell panel viability, ATPlite luminescence, 48 h; series mostly up to 57.5 µM
Procedure, shortened: as §2

Hek293T = assay: as above; conditions: Gynecologic cancer cell panel viability, ATPlite luminescence, 48 h, control line for the selectivity index; series mostly up to 57.5 µM
Procedure, shortened: as §2

OV90 = assay: as above; conditions: Gynecologic cancer cell panel viability, ATPlite luminescence, 48 h; series mostly up to 57.5 µM
Procedure, shortened: as §2

PA-1 = assay: as above; conditions: Gynecologic cancer cell panel viability, ATPlite luminescence, 48 h; series mostly up to 57.5 µM
Procedure, shortened: as §2

Tov-21-G = assay: as above; conditions: Gynecologic cancer cell panel viability, ATPlite luminescence, 48 h; series mostly up to 57.5 µM
Procedure, shortened: as §2

Tov112D = assay: as above; conditions: Gynecologic cancer cell panel viability, ATPlite luminescence, 48 h; series mostly up to 57.5 µM
Procedure, shortened: as §2

CASKI = assay: as above; conditions: Gynecologic cancer cell panel viability, ATPlite luminescence, 48 h; series mostly up to 57.5 µM
Procedure, shortened: as §2

CN1C[C@@H]2CN(c3ccc(-c4ccccc4)nn3)C[C@@H]2C1
inactive: Potency [1] | Potency [2] | Potency [3] | Potency [4] | Potency [5] | outcome [6] | Potency [7] | Potency [8] | max response (CRL-7250) 2.36% | max response (HEK293) -5.4% | max response (HaCat) -2.1% | outcome (NIH3T3) | Potency (C33A) | Potency (Es-2) | Potency (Hek293T) | Potency (OV90) | Potency (PA-1) | Potency (Tov-21-G) | Potency (Tov112D)

COC(=O)C1=COC(C)C2CN3CCC4(C(=O)Nc5ccccc54)C3CC12 (stereo not given)
inactive: Potency [1] | Potency [2] | Potency [3] | Potency [4] | Potency [5] | outcome [6] | Potency [7] | Potency [8] | max response (CRL-7250) -2.61% | max response (HEK293) -24% | max response (HaCat) 2.66% | max response (NIH3T3) -11.4% | Potency (C33A) | Potency (CASKI) | Potency (Es-2) | Potency (Hek293T) | Potency (OV90) | Potency (PA-1) | Potency (Tov-21-G) | Potency (Tov112D)

CC(C)[C@H]1OC(=O)[C@H](Cc2ccccc2)N(C)C(=O)[C@@H](C(C)C)OC(=O)[C@H](Cc2ccccc2)N(C)C(=O)[C@@H](C(C)C)OC(=O)[C@H](Cc2ccccc2)N(C)C1=O
inactive: Potency [1] | Potency [5] | outcome [6] | Potency [7] | Potency [8] | Potency (C33A) | Potency (CASKI) | Potency (Es-2) | Potency (OV90) | Potency (Tov-21-G) | Potency (Tov112D)
active: Potency [2] 6.82 µM | Potency [3] 4.83 µM | Potency (CRL-7250) 4.85 µM | Potency (HEK293) 6.11 µM | Potency (PA-1) 7.94 µM
